# Assay results as given in PubChem BioAssay (Tox21).
# “And” between values parts separate entries of the source, which are not always exact repeats. Equal entries are not always repeated. Results filed as inconclusive are left out. Entries that show only a call come without a potency. Some compounds were tested as several samples or in several runs, with calls that do not always agree. The source made the active and inactive calls. Calls follow the shape of the dose curve; as a rule, active = well fitted curve in the direction sought with a large enough effect in the repeat runs; inconclusive = weak or mixed curves; inactive = no such curve, though single readings can be large; an effect the other way counts as inactive or inconclusive.
# Legend:
# [1] = target: Cytochrome P450 2C9 (Homo sapiens) (UniProt P11712); test: Cytochrome P450 Family 2 Subfamily C Member 9 (CYP2C9) small molecule antagonists: luciferase reporter qHTS assay (AID 1671198); as to activity change, negative = inhibition: series mostly up to about 120 µM
# Outline: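 Enzyme-substrate mix preincubated with compound 10 min at room temperature; reaction started with NADPH regeneration solution, 1 h 37C. Luminescent luciferin product read after 20 min detection reagent.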
# [2] = target: Cytochrome P450 1A2 (Homo sapiens) (UniProt P05177); test: Cytochrome P450 Family 1 Subfamily A Member 2 (CYP1A2) small molecule antagonists: luciferase reporter qHTS assay (AID 1671199); as to activity change, negative = inhibition: series mostly up to about 120 µM
# Outline: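 Room-temperature CYP1A2 reaction with proluciferin substrate: compounds added from DMSO, 10 min preincubation, NADPH regeneration for 1 h. Luciferin detection reagent then added; luminescence recorded as RLU.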
# [3] = target: Voltage-gated inwardly rectifying potassium channel KCNH2 (Homo sapiens) (UniProt Q12809); test: Human Ether-a-go-go-Related Gene (hERG) channel small molecule antagonists: fluorescence cell-based qHTS assay (AID 1671200);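 as to activity change, negative = inhibition: hERG-expressing U2OS cells given a thallium stimulus after FluxOR II dye loading; series mostly up to about 77 µM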
# Outline: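 First, 1000 cells per well are seeded and cultured overnight at 37 C. Next, FluxOR II dye is loaded for 1 h at room temperature, protected from light. After 10 more minutes, stimulus is added and fluorescence is read.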
# [4] = target: Cytochrome P450 3A4 (Homo sapiens) (UniProt P08684); test: Cytochrome P450 Family 3 Subfamily A Member 4 (CYP3A4) small molecule antagonists: luciferase reporter qHTS assay (AID 1671201); as to activity change, negative = inhibition: series mostly up to about 120 µM
# Outline: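 Enzyme and proluciferin substrate are mixed with test chemicals for 10 min, then NADPH regeneration system drives turnover for 1 h at room temperature. A detection reagent halts the reaction; luminescence after 20 min gives relative activity.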
# Also: nearly all actives have a fitted effect of over 50% in size.
# Potency is read from the fitted curve at half-maximal effect.
# Sequence of Cytochrome P450 1A2 (Homo sapiens) (P05177 whole entry, looked up): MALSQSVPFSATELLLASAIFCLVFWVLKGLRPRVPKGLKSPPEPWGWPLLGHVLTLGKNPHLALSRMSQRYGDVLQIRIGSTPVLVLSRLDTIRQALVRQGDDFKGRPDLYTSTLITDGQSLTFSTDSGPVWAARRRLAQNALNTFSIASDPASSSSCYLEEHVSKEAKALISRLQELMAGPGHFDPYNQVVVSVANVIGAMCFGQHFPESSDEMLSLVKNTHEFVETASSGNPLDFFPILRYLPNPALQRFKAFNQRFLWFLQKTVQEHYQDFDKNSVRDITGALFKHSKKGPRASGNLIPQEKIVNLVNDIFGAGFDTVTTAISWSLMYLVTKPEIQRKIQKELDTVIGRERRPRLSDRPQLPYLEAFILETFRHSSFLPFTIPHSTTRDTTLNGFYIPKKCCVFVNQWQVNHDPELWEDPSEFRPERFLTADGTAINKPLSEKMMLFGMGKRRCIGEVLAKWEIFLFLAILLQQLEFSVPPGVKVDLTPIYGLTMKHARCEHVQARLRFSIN
# Sequence of Cytochrome P450 3A4 (Homo sapiens) (P08684 whole entry, looked up): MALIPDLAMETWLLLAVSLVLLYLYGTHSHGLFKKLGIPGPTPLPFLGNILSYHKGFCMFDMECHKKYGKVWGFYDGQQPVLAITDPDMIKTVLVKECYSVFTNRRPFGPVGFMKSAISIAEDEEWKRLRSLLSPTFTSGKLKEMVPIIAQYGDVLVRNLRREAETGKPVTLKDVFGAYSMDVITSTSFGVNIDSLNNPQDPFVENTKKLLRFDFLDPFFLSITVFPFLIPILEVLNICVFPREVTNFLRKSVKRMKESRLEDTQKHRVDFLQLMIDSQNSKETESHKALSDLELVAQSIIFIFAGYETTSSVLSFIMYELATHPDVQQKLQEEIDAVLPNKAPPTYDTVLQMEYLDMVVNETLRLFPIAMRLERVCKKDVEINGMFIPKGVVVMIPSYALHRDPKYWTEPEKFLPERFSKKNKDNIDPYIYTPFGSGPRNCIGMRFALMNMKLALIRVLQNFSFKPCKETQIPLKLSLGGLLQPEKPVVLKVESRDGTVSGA
# Sequence of Cytochrome P450 2C9 (Homo sapiens) (P11712 whole entry, looked up): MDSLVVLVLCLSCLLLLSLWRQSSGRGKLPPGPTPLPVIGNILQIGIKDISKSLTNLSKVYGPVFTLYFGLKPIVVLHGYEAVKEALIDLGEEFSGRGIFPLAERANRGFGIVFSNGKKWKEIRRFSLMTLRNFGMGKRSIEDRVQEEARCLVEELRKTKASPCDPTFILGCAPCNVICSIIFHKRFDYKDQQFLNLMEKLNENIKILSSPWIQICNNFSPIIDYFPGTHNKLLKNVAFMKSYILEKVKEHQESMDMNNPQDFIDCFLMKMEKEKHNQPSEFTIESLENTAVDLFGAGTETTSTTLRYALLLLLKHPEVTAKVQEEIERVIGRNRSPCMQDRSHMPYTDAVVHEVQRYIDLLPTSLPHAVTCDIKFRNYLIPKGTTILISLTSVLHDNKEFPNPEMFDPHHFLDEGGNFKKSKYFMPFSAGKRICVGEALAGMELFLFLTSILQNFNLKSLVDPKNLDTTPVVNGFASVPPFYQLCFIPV
# Sequence of Voltage-gated inwardly rectifying potassium channel KCNH2 (Homo sapiens) (Q12809 whole entry, looked up): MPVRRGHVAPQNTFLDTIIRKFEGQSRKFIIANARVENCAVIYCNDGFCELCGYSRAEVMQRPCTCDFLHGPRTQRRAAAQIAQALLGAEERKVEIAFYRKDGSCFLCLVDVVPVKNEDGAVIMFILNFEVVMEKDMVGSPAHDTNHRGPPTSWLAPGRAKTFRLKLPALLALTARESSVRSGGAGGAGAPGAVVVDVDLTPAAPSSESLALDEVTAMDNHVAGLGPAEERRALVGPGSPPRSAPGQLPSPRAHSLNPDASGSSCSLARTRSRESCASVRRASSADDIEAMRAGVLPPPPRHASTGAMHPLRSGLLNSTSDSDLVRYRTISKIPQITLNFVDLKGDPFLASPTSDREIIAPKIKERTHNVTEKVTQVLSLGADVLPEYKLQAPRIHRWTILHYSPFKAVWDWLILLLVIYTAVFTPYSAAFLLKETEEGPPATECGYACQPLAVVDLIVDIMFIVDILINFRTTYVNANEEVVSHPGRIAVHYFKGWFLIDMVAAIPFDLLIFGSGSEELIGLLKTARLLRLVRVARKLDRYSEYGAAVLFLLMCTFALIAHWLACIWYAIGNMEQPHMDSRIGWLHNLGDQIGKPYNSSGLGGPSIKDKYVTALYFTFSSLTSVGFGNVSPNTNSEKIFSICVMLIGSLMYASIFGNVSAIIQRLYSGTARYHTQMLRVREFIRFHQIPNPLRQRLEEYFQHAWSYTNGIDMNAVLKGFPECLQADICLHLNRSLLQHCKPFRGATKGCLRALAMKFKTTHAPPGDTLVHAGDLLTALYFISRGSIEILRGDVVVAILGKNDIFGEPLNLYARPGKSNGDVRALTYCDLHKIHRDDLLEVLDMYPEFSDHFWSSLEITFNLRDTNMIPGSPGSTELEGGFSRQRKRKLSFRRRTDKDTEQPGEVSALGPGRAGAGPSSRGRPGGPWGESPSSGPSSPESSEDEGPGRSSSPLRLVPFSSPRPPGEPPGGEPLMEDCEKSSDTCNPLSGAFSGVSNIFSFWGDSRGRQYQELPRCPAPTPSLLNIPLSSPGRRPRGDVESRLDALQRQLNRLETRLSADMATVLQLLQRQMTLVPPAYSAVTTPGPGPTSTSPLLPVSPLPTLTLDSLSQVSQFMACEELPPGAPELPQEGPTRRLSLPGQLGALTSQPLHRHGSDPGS
smiles,measurement,setting,value
CCCCC(CC)C(=O)O (stereo not drawn),Potency,[1],inactive and 71 µM (active)
same,Potency,[2],inactive
same,Potency,[3],inactive
same,Potency,[4],inactive
CC(=O)CCC(=O)O,Potency,[1],inactive
same,Potency,[2],inactive
same,Potency,[3],inactive
NC(=O)n1c(O)c(C(=O)c2cccs2)c2cc(Cl)ccc21,Potency,[1],12.3 µM (active)
same,Potency,[2],15.5 µM (active)
same,Potency,[3],inactive
O=C(Nc1ncc([N+](=O)[O-])s1)c1cccs1,Potency,[1],5.49 µM (active)
same,Potency,[2],1.82 µM (active)
same,Potency,[3],inactive
CC(C)C(=O)Nc1ccc([N+](=O)[O-])c(C(F)(F)F)c1,Potency,[1],32.6 µM (active) and 31.7 µM (active) and 15.5 µM (active)
same,Potency,[2],1.63 µM (active) and 5.03 µM (active) and 2.57 µM (active)
same,Potency,[3],inactive
Nc1c(N=Nc2ccc(-c3ccc(N=Nc4cc(S(=O)(=O)O)c5ccccc5c4N)cc3)cc2)cc(S(=O)(=O)O)c2ccccc12,Potency,[1],31.7 µM (active)
same,Potency,[2],63.3 µM (active)
O=C1O[C@H]([C@@H](O)CO)C(O)=C1O,Potency,[1],inactive
same,Potency,[2],inactive and 19.5 µM (active)
same,Potency,[3],inactive
same,Potency,[4],inactive
CC12CCC(CC1)C(C)(C)O2,Potency,[1],inactive
same,Potency,[2],31.3 µM (active) and inactive
same,Potency,[3],inactive
same,Potency,[4],inactive
C1CCC(C(CC2CCCCN2)C2CCCCC2)CC1 (stereo not drawn),Potency,[1],inactive
same,Potency,[2],inactive
CCCCCCc1ccc(O)cc1O,Potency,[1],7.12 µM (active) and 6.33 µM (active) and 5.49 µM (active)
same,Potency,[2],71.2 µM (active) and 71 µM (active) and inactive
same,Potency,[3],inactive
CC(=O)Nc1c(I)c(NC(C)=O)c(I)c(C(=O)O)c1I,Potency,[1],inactive
same,Potency,[2],inactive
same,Potency,[3],inactive
same,Potency,[4],inactive
Cc1c(C(=O)O)c(O)cc2c1C(=O)c1c(O)c([C@@H]3O[C@H](CO)[C@@H](O)[C@H](O)[C@H]3O)c(O)c(O)c1C2=O,Potency,[1],34.7 µM (active) and 39.9 µM (active)
same,Potency,[2],34.7 µM (active) and 39.9 µM (active) and inactive
same,Potency,[3],inactive
same,Potency,[4],inactive
CN(C)C(=O)Nc1ccc(Cl)c(Cl)c1,Potency,[1],inactive
same,Potency,[2],794 nM (active) and 1.42 µM (active) and 645 nM (active)
same,Potency,[3],inactive
same,Potency,[4],inactive
Nc1ccc(O)c([N+](=O)[O-])c1,Potency,[1],25 µM (active)
same,Potency,[2],48.5 µM (active)
same,Potency,[3],inactive
OC[C@H]1O[C@H](O[C@]2(CCl)O[C@H](CCl)[C@@H](O)[C@@H]2O)[C@H](O)[C@@H](O)[C@H]1Cl,Potency,[1],inactive
same,Potency,[2],inactive
same,Potency,[3],inactive
same,Potency,[4],inactive
NC1CCCCC1,Potency,[1],inactive
same,Potency,[2],40.2 µM (active) and inactive
same,Potency,[3],inactive
same,Potency,[4],inactive
Nc1ccc([N+](=O)[O-])cc1O,Potency,[1],43.5 µM (active)
same,Potency,[2],42.3 µM (active)
same,Potency,[3],inactive
O=C1c2c(O)cccc2Cc2cccc(O)c21,Potency,[1],inactive
same,Potency,[2],inactive
same,Potency,[3],inactive
same,Potency,[4],inactive
COc1ccc(CN(CCN(C)C)c2ccccn2)cc1,Potency,[1],inactive
same,Potency,[2],inactive
same,Potency,[3],21.7 µM (active) and 20.1 µM (active)
same,Potency,[4],inactive
C[C@](N)(Cc1ccc(O)c(O)c1)C(=O)O,Potency,[1],inactive
same,Potency,[2],inactive
same,Potency,[3],inactive
same,Potency,[4],inactive
O=C1OC2(c3ccccc31)c1cc(Br)c(O)c(Br)c1Oc1c2cc(Br)c(O)c1Br,Potency,[1],5.1 µM (active) and 9.19 µM (active) and 7.76 µM (active)
same,Potency,[2],29.1 µM (active)
same,Potency,[3],inactive
same,Potency,[4],inactive
COc1ccc(C(Cl)=C(c2ccc(OC)cc2)c2ccc(OC)cc2)cc1,Potency,[1],8.9 µM (active) and 7.96 µM (active) and 7.76 µM (active)
same,Potency,[2],inactive
same,Potency,[3],inactive
same,Potency,[4],inactive
CCCCCCCCCCCC[N+](C)(C)Cc1ccccc1,Potency,[1],77.2 µM (active)
same,Potency,[2],34.9 µM (active) and 38.7 µM (active) and 36.3 µM (active)
same,Potency,[3],1.08 µM (active) and 1.5 µM (active) and 1.07 µM (active)
same,Potency,[4],inactive
CN[C@H]1CC[C@@H](c2ccc(Cl)c(Cl)c2)c2ccccc21,Potency,[1],30.9 µM (active)
same,Potency,[2],17.4 µM (active)
CCc1nc(N)nc(N)c1-c1ccc(Cl)cc1,Potency,[1],inactive
same,Potency,[2],inactive
same,Potency,[3],inactive
O=c1[nH]cnc2c1ncn2[C@H]1CC[C@@H](CO)O1,Potency,[1],inactive
same,Potency,[2],inactive
same,Potency,[3],inactive
same,Potency,[4],inactive
Nc1ccc2c(c1)CN1C(=O)c3ccccc3C1=N2,Potency,[1],3.79 µM (active)
same,Potency,[2],0.499 µM (active)
same,"activity change, negative = inhibition",[3],0.308% [at 15.8 µM] (inactive)
CN(N=O)C(=O)N[C@@H]1[C@@H](O)[C@H](O)[C@@H](CO)O[C@@H]1O,Potency,[1],inactive
same,Potency,[2],inactive
same,Potency,[3],inactive
same,Potency,[4],inactive
Cc1cc(=O)oc2cc(O)ccc12,Potency,[1],inactive
same,Potency,[2],31.7 µM (active) and 25.2 µM (active) and 17.4 µM (active)
same,Potency,[3],inactive
same,Potency,[4],inactive
NC(CO)(CO)CO,Potency,[1],inactive
same,Potency,[2],inactive
same,Potency,[3],inactive
same,Potency,[4],inactive
Cc1ncc([N+](=O)[O-])n1C,Potency,[1],inactive
same,Potency,[2],inactive
same,Potency,[3],inactive
same,Potency,[4],inactive
CCCCCCCC(=O)OCC(COC(=O)CCCCCCC)OC(=O)CCCCCCC,Potency,[1],inactive
same,Potency,[2],inactive
same,Potency,[3],inactive
same,Potency,[4],inactive
COc1ccc2cc(S(=O)(=O)N[C@H](CC(=O)N[C@H](Cc3ccc(CN4[C@H](C)CCC[C@@H]4C)cc3)C(=O)N(C)C(C)C)c3ccc4c(c3)OCO4)ccc2c1,Potency,[1],59.9 µM (active)
same,Potency,[2],inactive
same,Potency,[3],7.34 µM (active)
same,Potency,[4],0.0949 µM (active)
NC(=O)c1cccnc1,Potency,[1],inactive
same,Potency,[2],inactive
same,Potency,[3],inactive
same,Potency,[4],inactive
O=S1(=O)OC(c2ccc(O)cc2)(c2ccc(O)cc2)c2ccccc21,Potency,[1],3.17 µM (active) and 3.56 µM (active) and 2.45 µM (active)
same,Potency,[2],25.2 µM (active) and 39.9 µM (active)
same,Potency,[3],inactive
same,Potency,[4],inactive
Nc1c2c(nc3ccccc13)CCCC2,Potency,[1],inactive
same,Potency,[2],5.03 µM (active) and 7.1 µM (active) and 7.23 µM (active)
same,Potency,[3],inactive
same,Potency,[4],inactive
CCN(Cc1c(F)cccc1Cl)c1c([N+](=O)[O-])cc(C(F)(F)F)cc1[N+](=O)[O-],Potency,[1],7.96 µM (active)
same,Potency,[2],inactive
same,Potency,[3],inactive
same,Potency,[4],0.399 µM (active)
Cc1cc(C)nc(NS(=O)(=O)c2ccc(N)cc2)n1,Potency,[1],inactive
same,Potency,[2],inactive
same,Potency,[3],inactive
same,Potency,[4],inactive
CS(=O)(=O)OCCCCOS(C)(=O)=O,Potency,[1],inactive
same,Potency,[2],inactive
same,Potency,[3],inactive
same,Potency,[4],inactive
CCCCOC(=O)c1ccc(O)cc1,Potency,[1],32.1 µM (active) and 28.3 µM (active) and 17.4 µM (active)
same,Potency,[2],4.54 µM (active) and 6.33 µM (active) and 4.36 µM (active)
same,Potency,[3],inactive
same,Potency,[4],inactive
CC(=O)C(=O)O,Potency,[1],inactive
same,Potency,[2],inactive and 22.4 µM (active)
same,Potency,[3],inactive
same,Potency,[4],inactive
O=CC(=O)c1ccccc1,Potency,[1],inactive
same,Potency,[2],35.6 µM (active)
same,Potency,[3],inactive
same,Potency,[4],inactive
Cc1ncc([N+](=O)[O-])n1CCO,Potency,[1],inactive
same,Potency,[2],inactive
same,Potency,[3],inactive
same,Potency,[4],inactive
O=C(O)CC(O)C(=O)O (stereo not drawn),Potency,[1],inactive
same,Potency,[2],inactive and 35.6 µM (active)
same,Potency,[3],inactive
same,Potency,[4],inactive
F[B-](F)(F)F,Potency,[1],inactive
same,Potency,[2],inactive and 40.5 µM (active)
same,Potency,[3],inactive
same,Potency,[4],inactive and 40.5 µM (active)
CN(C)C(=S)SC(=S)N(C)C,Potency,[1],36.5 µM (active) and 25.2 µM (active) and 34.7 µM (active)
same,Potency,[2],32.5 µM (active) and 39.9 µM (active) and 25.7 µM (active)
same,Potency,[3],inactive
same,Potency,[4],inactive
NS(=O)(=O)O,Potency,[1],inactive
same,Potency,[2],inactive
same,Potency,[3],inactive
same,Potency,[4],inactive
CCCc1cc(=O)[nH]c(=S)[nH]1,Potency,[1],inactive
same,Potency,[2],inactive
same,Potency,[3],inactive
same,Potency,[4],inactive
O=C(O)c1ccccc1,Potency,[1],inactive
same,Potency,[2],37.4 µM (active) and inactive
same,Potency,[3],inactive
same,Potency,[4],inactive
C=C(C)C(=O)OCC(C)O (stereo not drawn),Potency,[1],inactive
same,Potency,[2],inactive
same,Potency,[3],inactive
same,Potency,[4],inactive
CCCCCCCCCCCCCCCC[N+](C)(C)Cc1ccccc1,Potency,[1],82.2 µM (active) and 36.2 µM (active) and 30.9 µM (active)
same,Potency,[2],36.7 µM (active) and 72.3 µM (active) and inactive
same,Potency,[3],1.79 µM (active) and 4.98 µM (active) and 6.74 µM (active)
same,Potency,[4],inactive
Cc1cn([C@H]2C=C[C@@H](CO)O2)c(=O)[nH]c1=O,Potency,[1],inactive
same,Potency,[2],inactive
same,Potency,[3],inactive
same,Potency,[4],inactive
CCOC(N)=O,Potency,[1],inactive
same,Potency,[2],inactive
same,Potency,[3],inactive
same,Potency,[4],inactive
CN(C)CCOC(C)(c1ccccc1)c1ccccn1 (stereo not drawn),Potency,[1],inactive
same,Potency,[2],inactive
same,Potency,[3],inactive
same,Potency,[4],inactive
COc1ccc(OC(F)(F)F)cc1CN[C@H]1CCCN[C@H]1c1ccccc1,Potency,[4],1.78 µM (active)
C=CCc1ccc(O)c(OC)c1,Potency,[2],31.5 µM (active) and 39.9 µM (active)
same,Potency,[3],inactive
same,Potency,[4],inactive
CC(O)(P(=O)(O)O)P(=O)(O)O,Potency,[1],inactive
same,Potency,[3],inactive
same,Potency,[4],inactive
CNNCc1ccc(C(=O)NC(C)C)cc1,Potency,[3],inactive
CC(=O)CC(c1ccccc1)c1c(O)c2ccccc2oc1=O (stereo not drawn),Potency,[3],inactive
CC1(C)S[C@@H]2[C@H](NC(=O)[C@H](N)c3ccccc3)C(=O)N2[C@H]1C(=O)O,Potency,[2],inactive
same,Potency,[4],inactive
CC(C)NCC(O)c1ccc(O)c(O)c1 (stereo not drawn),Potency,[3],inactive
Cn1c(=O)c2c(ncn2C)n(C)c1=O,Potency,[3],inactive
CCOc1ccc(NC(C)=O)cc1,Potency,[1],inactive
same,Potency,[3],inactive
same,Potency,[4],inactive
COc1cccc(O)c1O,Potency,[1],inactive
same,Potency,[3],inactive
same,Potency,[4],inactive
O=C1NS(=O)(=O)c2ccccc21,Potency,[3],inactive
O=C1NC(=O)C(c2ccccc2)(c2ccccc2)N1,Potency,[3],inactive
CCCCNC(=O)NS(=O)(=O)c1ccc(C)cc1,Potency,[3],inactive
